The panel holds about 83,000 compounds, 20% with a hit somewhere; the sample as a whole holds those more often.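 Percent growth is the endpoint: 0 to 100 indicates growth inhibition (40 means 60% inhibition), 0 means no net growth, and negative values indicate cell death.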 Unmarked numbers belong to inactive results. Activity calls are given as the source filed them. Rule for the calls: active = growth percent below 10; inactive = the rest.
Columns and labels:
Test in all cases: NCI-60 one-dose screen, 48 h (100 = growth as untreated, 0 = no growth, -100 = all killed)
NCI-H23 lung = settings: 10 µM unless noted
NCI-H226 lung = settings: 10 µM unless noted
NCI-H322M lung = settings: 10 µM unless noted
HOP-62 NSCLC = settings: 10 µM unless noted
NCI-H460 lung = settings: 10 µM unless noted
HOP-92 NSCLC = settings: 10 µM unless noted
NCI-H522 lung = settings: 10 µM unless noted
A549/ATCC NSCLC = settings: 10 µM unless noted
786-0 renal = settings: 10 µM unless noted
COLO 205 colon = settings: 10 µM unless noted
DU-145 prostate = settings: 10 µM unless noted
K-562 leukemia = settings: 10 µM unless noted
MALME-3M melanoma = settings: 10 µM unless noted
MDA-MB-231 breast = settings: 10 µM unless noted
RXF 393 renal = settings: 10 µM unless noted
SF-268 CNS = settings: 10 µM unless noted
SF-295 CNS = settings: 10 µM unless noted
SF-539 CNS = settings: 10 µM unless noted
UACC-257 melanoma = settings: 10 µM
M14 melanoma = settings: 10 µM unless noted

Structure (SMILES) | growth (NCI-H23 lung) | growth (NCI-H226 lung) | growth (NCI-H322M lung) | growth (HOP-62 NSCLC) | growth (NCI-H460 lung) | growth (HOP-92 NSCLC) | growth (NCI-H522 lung) | growth (A549/ATCC NSCLC) | growth (786-0 renal) | growth (COLO 205 colon) | growth (DU-145 prostate) | growth (K-562 leukemia) | growth (MALME-3M melanoma) | growth (MDA-MB-231 breast) | growth (RXF 393 renal) | growth (SF-268 CNS) | growth (SF-295 CNS) | growth (SF-539 CNS) | growth (UACC-257 melanoma) | growth (M14 melanoma) [%]
Cc1cc2nc(C(Cl)Cl)nc(-c3ccco3)n2n1 | 76.8% | 95.6% | 23.3% | 47.9% | 0.56% (active) | 79.5% | 93.9% | 3.5% (active) | 96.2% | 25.8% | -12.5% (active) | 89.7% | 108% | 64.2% | 12.5% | 81.2% | 20.3% | 66.1% | 92.9% | –
CN(c1ccc(F)cc1)S(=O)(=O)c1ccc(-c2cnc(C3CC3)o2)cc1 | 30.5% | 60.5% | 45.6% | 44.1% | 17.2% | 81.1% | 25.6% | 31.1% | 50.3% | 6.42% (active) | 23.5% | 10.3% | 65.3% | 28.4% | -8.88% (active) | 64.2% | -12.9% (active) | 4.96% (active) | 70.9% | 14.6
O=C(CSc1nnc(-c2cccs2)n1-c1ccccc1)Nc1ccc(F)cc1 | 102% | 98.3% | 97% | 109% | 103% | 89.6% | 82.4% | 99.3% | 103% | 105% | 107% | 65.4% | 97.4% | 83.1% | 97.9% | 101% | 91% | 89.9% | 103% | –
NS(=O)(=O)c1ccc(-n2cc(CC=O)nn2)cc1 | 105% | 99% | 111% | 105% | 105% | 94.8% | 94.5% | 103% | 102% | 121% | 107% | 93.6% | 108% | 103% | 99.5% | 102% | 98.6% | 99% | 102% | –
IP(CCCCCCCCCCSc1n(Cc2ccc3ccccc3c2)c(-c2ccccc2)c(-c2ccccc2)[n+]1Cc1ccc2ccccc2c1)(c1ccccc1)(c1ccccc1)c1ccccc1 | -66.2% (active) | -55.2% (active) | -68.4% (active) | -59.1% (active) | -63.4% (active) | -77.8% (active) | -61.8% (active) | -55% (active) | -56.2% (active) | -55.2% (active) | -69.6% (active) | -46.4% (active) | -70.5% (active) | -63.7% (active) | -35.6% (active) | -54.6% (active) | -77.6% (active) | -66.7% (active) | -55.8% (active) | –
O=C1c2c(c3c4cccnc4[nH]c3c3ccc4ccccc4c23)C(=O)N1CCN1CCNCC1 | 81.6% | 89.4% | 88% | 63.6% | 32.6% | 85.3% | 81.8% | 44% | 52.7% | 81.9% | 74.8% | -35.5% (active) | 92.3% | 89.9% | 75.5% | 78.3% | 84.2% | 73.8% | 106% | 64.4
O=C(/C=C1\C=CN(CCCCCCF)c2ccccc21)n1ccc2ccccc21 | 89.5% | 48.4% | 96.6% | 85.8% | 110% | 70.3% | 86.4% | 102% | 111% | 103% | 109% | 91.2% | 91.6% | 84.4% | 121% | 99.7% | 94.6% | 99.3% | 103% | 92
Clc1ccc(-c2csc(Nc3cccc(Nc4csc(-c5ccc(Cl)cc5)n4)c3)n2)cc1 | 72.3% | 74.6% | 68.9% | 85.3% | 79.1% | 75.9% | 45.6% | 88.5% | 104% | 94.2% | 86.2% | 67.1% | 98% | 64.2% | 94.4% | 79.3% | 90% | 82.8% | 102% | 74.7

— PubChem BioAssay (NCI)
